From PubChem BioAssay (EPA / NIEHS)
Records with an inconclusive call do not appear. Active and inactive are the calls of the source. The calls were made as follows: active = hit-call score of the fitted dose curve at least 0.9, where 1 is the maximum; inconclusive = response in the unintended direction; inactive = score below 0.9.

Target: Glucocorticoid receptor (Homo sapiens) (UniProt P04150)
Experiment: ATG_GR_TRANS: Attagene TRANS-FACTORIAL HepG2 Assay for human Glucocorticoid Receptor (GR) (AID 2282978);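 also: activators score as hits since higher reporter transcript over DMSO is fitted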
Conditions: HepG2 Attagene TRANS GR reporter, mRNA transcription
Method: ATG_TRANS is a cell-based, multiplexed-readout assay that uses HepG2, a human liver cell line, with measurements taken at 24 hours after chemical dosing in a 24-well plate.ATG_GR_TRANS is one of 30 assay component(s) measured or calculated from the ATG_TRANS assay. It is designed to make measurements of mRNA induction, a form of inducible reporter, as detected with fluorescence intensity signals by Reverse transcription polymerase chain reaction (RT-PCR) and Capillary electrophoresis technology.Data from the assay component ATG_GR_TRANS was analyzed into 1 assay endpoint. This assay endpoint, ATG_GR_TRANS, was analyzed in the positive analysis fitting direction relative to DMSO as the negative control and baseline of activity. Using a type of inducible reporter, measures of mRNA for gain-of-signal activity can be used to understand the reporter gene at the transcription factor-level as they relate to the gene NR3C1. Furthermore, this assay endpoint can be referred to as a primary readout, because this assay has produced multiple assay endpoints where this one serves a reporter gene function. To generalize the intended target to other relatable targets, this assay endpoint is annotated to the nuclear receptor intended target family, where the subfamily is steroidal.
Human liver HepG2 cells are transiently transfected with multiple reporter transcription units (MRTUs) in 6-well plates using FuGene 6 reagent (Roche; 3 ml FuGene/1 mg DNA). The MRTU constructs are regulated by a cis-regulating element (promoter). […] A major difference between the CIS and TRANS system is that in CIS activities of endogenous TFs are measured, whereas the TRANS assay evaluates changes in activities of exogenous, chimeric NR-Gal4 proteins. […] At the end of 24 hour incubation, total RNA was isolated using TriZol reagent (Invitrogen). The isolated RNA is then reverse-transcribed using oligo(dT) primer and Mo-MLV reverse transcriptase (Invitrogen) with DNAse I (Ambion) treatment for 30 min. The one-tenth of the produced cDNA was amplified by PCR using Taq DNA polymerase (Invitrogen) and two reporter sequence-specific primers. The PCR products were fluorescently labeled by primer extension with 6-arboxyfluorescein (6-FAM) 5'-labeled reporter sequence-specific primer (2 min at 95 C, 20 s at 68 C and 10 min at 72 C) and these products were digested with 5U of HpaI (New England Biolabs) for 2h at 37 C. The fragments were purified using Qiaquick PCR columns (Qiagen), analyzed on an ABI 3130xL genetic analyzer (Applied Biosystems) with peak positions identified by using a set of X-rhodamine (ROX)-labeled MapMarker1000 molecular weight standards (BioVentures). The raw capillary electrophoresis data was processed using Attagraph software (Attagene).

Sequence of Glucocorticoid receptor (Homo sapiens) (P04150 whole entry, looked up): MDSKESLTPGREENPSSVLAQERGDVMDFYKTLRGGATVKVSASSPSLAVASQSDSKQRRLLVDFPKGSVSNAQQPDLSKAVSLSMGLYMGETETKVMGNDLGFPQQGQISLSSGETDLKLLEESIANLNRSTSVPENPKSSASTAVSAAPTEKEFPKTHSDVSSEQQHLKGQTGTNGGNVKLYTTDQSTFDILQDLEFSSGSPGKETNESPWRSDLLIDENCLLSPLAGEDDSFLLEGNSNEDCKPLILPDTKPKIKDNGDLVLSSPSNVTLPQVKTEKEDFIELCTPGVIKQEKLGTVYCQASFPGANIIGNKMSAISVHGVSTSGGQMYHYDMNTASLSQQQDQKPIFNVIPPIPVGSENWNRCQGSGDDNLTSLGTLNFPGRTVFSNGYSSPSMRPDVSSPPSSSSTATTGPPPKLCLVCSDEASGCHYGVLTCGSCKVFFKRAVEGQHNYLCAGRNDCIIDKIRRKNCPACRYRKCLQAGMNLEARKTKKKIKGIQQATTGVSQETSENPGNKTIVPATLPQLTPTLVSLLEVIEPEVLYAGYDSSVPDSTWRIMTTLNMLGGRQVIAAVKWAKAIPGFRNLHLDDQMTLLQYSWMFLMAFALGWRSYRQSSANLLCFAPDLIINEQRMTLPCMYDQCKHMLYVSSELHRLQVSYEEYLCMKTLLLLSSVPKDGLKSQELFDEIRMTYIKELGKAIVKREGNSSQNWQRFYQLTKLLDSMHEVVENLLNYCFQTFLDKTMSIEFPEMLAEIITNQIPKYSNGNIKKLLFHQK

outcome, inactive:
CC(=O)c1ccc2c(c1)[C@H](NC(=O)c1ccc(F)cc1)[C@@H](O)C(C)(C)O2
CC(C)CC(C)(O)C#CC(C)(O)CC(C)C (stereo not given)
CCCCC(CC)COC(=O)CCCCCCCCC(=O)OCC(CC)CCCC (stereo not given)
CC1=CC(=O)CC(C)(C)C1
CCCCCCCCO
CCOc1cccc(-n2cc(C(=O)N3CCN(c4cc(C(=O)O)c5ccccc5c4)CC3)nc2-c2ccc(C)cc2)c1
O=C1CCC(N2C(=O)c3ccccc3C2=O)C(=O)N1 (stereo not given)
COc1ccc2sc(C(=O)Nc3nnn[nH]3)c(OC(C)C)c2c1
CC[C@H]1CC[C@H](NCc2cc3c(cc2OC)[C@H]2C[C@H]2C(=O)N3C)[C@H](c2ccccc2)N1
CC(C)c1cccc(C(C)C)c1N1C(=O)c2ccc(O)cc2C1=O
NC(=O)NO
COc1ccc(/C=C/S(=O)(=O)NC(=O)c2ccc(C)cc2Cl)cc1
CCC(C)(C)C(=O)O[C@H]1C[C@@H](C)C=C2C=C[C@H](C)[C@H](CC[C@@H]3C[C@@H](O)CC(=O)O3)[C@H]21
CC(C)=CCC/C(C)=C/CO
COCCOCCOCCOC
CN(C)c1ccc(N=NS(=O)(=O)O)cc1
Cc1ccc(N)cc1O
CC(C)=CCC/C(C)=C\CO
CC(C)=CCCC(C)=CC=O
CCOCCO
COc1cccc(-c2ccc(/C=C\CN3CCCCCC3)cc2Cl)c1
Cc1ccc(O)cc1
Cn1cnc([N+](=O)[O-])c1Sc1ncnc2nc[nH]c12
CC/C(=C\C(=N/O)C(N)=O)C(C)[N+](=O)[O-] (stereo not given)
CC[C@H](C)C(=O)O[C@H]1C[C@@H](C)C=C2C=C[C@H](C)[C@H](CC[C@@H]3C[C@@H](O)CC(=O)O3)[C@H]21
O=C(O)c1cccc(Oc2ccccc2)c1
CCCCCCc1ccc(O)cc1O
CCCC(=O)OCC
CC(O)CN(CCN(CC(C)O)CC(C)O)CC(C)O (stereo not given)
Oc1ccc2c(c1)-c1ccccc1C2
CCCN(C1CCN(C(=O)C2CCNCC2)CC1)[C@@H]1CCc2ccc(OC)cc2C1
CNCc1ccc(NC(=O)c2c[nH]c3c2C(=O)CCC3)cc1
C1=CCCC=CCCC=CCC1
Nc1nc2ncc(CNc3ccc(C(=O)N[C@@H](CCC(=O)O)C(=O)O)cc3)nc2c(=O)[nH]1
CCOC(=O)c1ccc(C2CCC(NC[C@H](O)COc3ccc(O)c(NS(C)(=O)=O)c3)CC2)cc1 (stereo not given in full)
COC(=O)CC(=O)OC
Cn1c(=O)cc(Oc2ccc(F)cc2F)c2cnc(NCC(C)(C)O)nc21
COCCOc1cc2cc(C(=O)NC3CCN(C(C)C)CC3)n(CC(=O)Nc3ccc(Cl)cn3)c2cn1
Cc1[nH]cnc1C[C@H]1CCc2c(C)c3ccccc3n2C1=O

AC50, active:
O=C(CCCCCCCCc1cccnc1)N1CCC(C=C(c2ccccc2)c2ccccc2)CC1 100 µM
